Experimental data from PubChem BioAssay AID1159580 (chemical genetic matrix, 2015).
Values joined by “and” are separate entries in the source; they are usually repeats but may differ in a detail not shown here. Identical values can stand only once. The whole screen tested about 5,500 compounds, of which about 2,000 (36%) were called active. Not shown: some 18% with an inconclusive outcome. No stated cut-off is given here; in the data, active means normalized growth mostly below about 0.91 (no sharp cut-off); inconclusive means no clear call, values can overlap the other calls; inactive means mostly above about 0.92. The list shows a part of the results.

Assay: chemical genetic growth profiling, strain panel (AID 1159580);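 further: tested at 20 µM; growth read once vehicle control cultures reached saturation at 30 °C; 1 = growth at the plate median or of vehicle wells; lower values mean less growth of the strain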
Details: S. cerevisiae deletion strains, growth OD

Measured: normalized growth

NCCC(=O)N[C@@H](Cc1cnc[nH]1)C(=O)O
inactive: locus YAL021C, strain ccr4, active compounds read low 0.997 | locus YAL026C, strain drs2, active compounds read low 1.01 | locus YAL030W, strain snc1, active compounds read low 1.01 | locus YBL061C, strain skt5, active compounds read low 1.01 | locus YBR009C, strain hhf1, active compounds read low 1.01 | locus YBR021W, strain FUR4, active compounds read low 1.06 | locus YBR023C, strain chs3, active compounds read low 1 | locus YBR171W, strain sec66, active compounds read low 1.02 | locus YBR229C, strain ROT2, active compounds read low 0.993 | locus YBR231C, strain swc5, active compounds read low 1.01 | locus YBR279W, strain paf1, active compounds read low 1.01 | locus YCL011C, strain gbp2, active compounds read low 1.01 | locus YCL016C, strain dcc1, active compounds read low 1.01 | locus YCL029C, strain bik1, active compounds read low 0.967 | locus YCL061C, strain MRC1, active compounds read low 1.01 | locus YCL069W, strain vba3, active compounds read low 1.01 | locus YCR088W, strain abp1, active compounds read low 1.01 | locus YDL005C, strain med2, active compounds read low 1.01 | locus YDL035C, strain GPR1, active compounds read low 0.997 | locus YDL040C, strain nat1, active compounds read low 0.998 | locus YDL074C, strain BRE1, active compounds read low 1.01 | locus YDL101C, strain DUN1, active compounds read low 0.994 | locus YDL134C, strain PPH21, active compounds read low 1.04 | locus YDL185W, strain tfp1, active compounds read low 0.957 | locus YDL192W, strain arf1, active compounds read low 0.98 | locus YDR001C, strain nth1, active compounds read low 1.01 | locus YDR069C, strain doa4, active compounds read low 1.01 | locus YDR101C, strain arx1, active compounds read low 0.99 | locus YDR137W, strain rgp1, active compounds read low 1.01 | locus YDR159W, strain sac3, active compounds read low 1.02 | locus YDR162C, strain NBP2, active compounds read low 1.03 | locus YDR195W, strain ref2 0.978 | locus YDR297W, strain sur2, active compounds read low 1.01 | locus YDR318W, strain mcm21, active compounds read low 0.986 | locus YDR334W, strain swr1, active compounds read low 1.01 | locus YDR335W, strain msn5, active compounds read low 1.01 | locus YDR388W, active compounds read low 0.979 | locus YDR392W, strain spt3, active compounds read low 1.03 | locus YDR502C, strain sam2, active compounds read low 0.997 | locus YEL003W, strain gim4, active compounds read low 1.02 | locus YEL037C, strain rad23, active compounds read low 1.01 | locus YEL061C, strain CIN8 (second series), active compounds read low 1.01 | locus YEL061C, strain CIN8, active compounds read low 0.997 | locus YER015W, strain faa2, active compounds read low 1.01 | locus YER016W, strain bim1, active compounds read low 1 | locus YER110C, active compounds read low 0.972 | locus YER111C, strain swi4, active compounds read low 0.992 | locus YER155C, strain BEM2 (second series), active compounds read low 1.03 | locus YER155C, strain BEM2, active compounds read low 0.999 | locus YER167W, strain BCK2, active compounds read low 0.99 | locus YFR010W, strain ubp6, active compounds read low 1.02 | locus YGL078C, strain dbp3, active compounds read low 0.999 | locus YGL086W, strain mad1, active compounds read low 1 | locus YGL167C, strain pmr1, active compounds read low 1.01 | locus YGL173C, strain kem1, active compounds read low 1.01 | locus YGL227W, strain vid30, active compounds read low 1.01 | locus YGL240W, strain doc1, active compounds read low 1.01 | locus YGL248W, strain PDE1, active compounds read low 1 | locus YGL253W, strain hxk2, active compounds read low 1.02 | locus YGR135W, strain pre9, active compounds read low 0.977 | locus YGR229C, strain SMI1, active compounds read low 1.02 | locus YGR252W, strain gcn5, active compounds read low 1.05 | locus YHR013C, strain ard1, active compounds read low 1.04 | locus YHR027C, strain rpn1, active compounds read low 1.02 | locus YHR030C, strain SLT2, active compounds read low 0.983 and 1.01 | locus YHR079C, strain IRE1 (second series), active compounds read low 0.979 | locus YHR079C, strain IRE1, active compounds read low 1.02 | locus YHR094C, strain hxt1, active compounds read low 0.987 | locus YHR129C, strain ARP1, active compounds read low 0.994 | locus YHR142W, strain chs7, active compounds read low 1.03 | locus YHR200W, strain rpn10, active compounds read low 0.986 | locus YIL066C, strain RNR3, active compounds read low 1.01 | locus YIL073C, strain SPO22, active compounds read low 0.942 | locus YIL125W, strain kgd1, active compounds read low 0.975 | locus YIR030C, strain dcg1, active compounds read low 0.983 | locus YJL092W, strain hpr5, active compounds read low 1.01 | locus YJL095W, strain BCK1 (second series), active compounds read low 1.02 | locus YJL095W, strain BCK1, active compounds read low 1.02 and 1.01 | locus YJL115W, strain asf1, active compounds read low 1.02 | locus YJL129C, strain trk1, active compounds read low 1.02 | locus YJL134W, strain LCB3, active compounds read low 0.988 | locus YJL154C, strain vps35, active compounds read low 1.01 | locus YJL164C, strain tpk1, active compounds read low 1.01 | locus YJL166W, strain qcr8, active compounds read low 1.01 | locus YJL168C, strain set2, active compounds read low 0.985 | locus YJL187C, strain SWE1 (second series), active compounds read low 0.999 | locus YJL187C, strain SWE1, active compounds read low 1 | locus YJR043C, strain POL32, active compounds read low 1.02 | locus YJR066W, strain TOR1, active compounds read low 0.968 | locus YKL009W, strain mrt4, active compounds read low 0.94 | locus YKL068W, active compounds read low 0.978 | locus YKL085W, strain MDH1 (second series), active compounds read low 0.975 | locus YKL085W, strain MDH1, active compounds read low 0.975 | locus YKL160W, strain elf1, active compounds read low 1.01 | locus YKL190W, strain CNB1, active compounds read low 0.991 | locus YKR001C, strain vps1, active compounds read low 1.02 | locus YKR026C, strain gcn3, active compounds read low 1.01 | locus YKR091W, strain srl3, active compounds read low 1.01 | locus YLL001W, strain dnm1, active compounds read low 1 | locus YLL026W, active compounds read low 1.01 | locus YLL041C, strain sdh2, active compounds read low 1.01 | locus YLR027C, strain aat2, active compounds read low 0.997 | locus YLR039C, strain RIC1, active compounds read low 1.01 | locus YLR058C, strain SHM2, active compounds read low 0.987 | locus YLR102C, strain apc9, active compounds read low 0.991 | locus YLR113W, strain HOG1, active compounds read low 0.985 | locus YLR221C, strain rsa3, active compounds read low 1.01 | locus YLR258W, strain gsy2, active compounds read low 1.02 | locus YLR262C, strain YPT6 (second series), active compounds read low 1.02 | locus YLR262C, strain YPT6, active compounds read low 0.93 | locus YLR268W, strain sec22, active compounds read low 0.982 | locus YLR320W, strain mms22, active compounds read low 1.02 | locus YLR330W, strain CHS5, active compounds read low 0.983 | locus YLR342W, strain FKS1 (second series), active compounds read low 1.01 | locus YLR342W, strain FKS1, active compounds read low 1.02 | locus YLR357W, strain rsc2, active compounds read low 1.03 | locus YLR370C, strain arc18, active compounds read low 1.01 | locus YLR371W, strain rom2, active compounds read low 0.978 | locus YLR384C, strain iki3, active compounds read low 1.02 | locus YLR418C, strain cdc73, active compounds read low 1 | locus YML016C, strain PPZ1, active compounds read low 0.992 | locus YML032C, strain rad52, active compounds read low 0.976 | locus YML120C, strain ndi1, active compounds read low 1.01 | locus YML124C, strain tub3, active compounds read low 0.986 | locus YMR058W, strain fet3, active compounds read low 1.02 | locus YMR078C, strain ctf18, active compounds read low 0.984 | locus YMR125W, strain sto1, active compounds read low 1.01 | locus YMR129W, active compounds read low 1.01 | locus YMR205C, strain PFK2, active compounds read low 1.01 | locus YMR223W, strain ubp8, active compounds read low 0.979 | locus YMR231W, strain pep5, active compounds read low 0.985 | locus YMR307W, strain GAS1, active compounds read low 1.08 | locus YNL067W, strain RPL9B, active compounds read low 1.01 | locus YNL071W, strain lat1, active compounds read low 1.01 | locus YNL128W, strain TEP1, active compounds read low 0.989 | locus YNL153C, strain GIM3, active compounds read low 1.02 | locus YNL183C, strain NPR1, active compounds read low 0.983 | locus YNL209W, strain ssb2, active compounds read low 1 | locus YNL233W, strain BNI4, active compounds read low 1.03 | locus YNL248C, strain rpa49, active compounds read low 1.02 | locus YNL250W, strain rad50, active compounds read low 0.97 | locus YNL271C, strain bni1, active compounds read low 0.988 | locus YNL298W, strain CLA4, active compounds read low 0.996 | locus YNL307C, strain MCK1, active compounds read low 0.984 | locus YNL322C, strain KRE1 (second series), active compounds read low 1.02 | locus YNL322C, strain KRE1, active compounds read low 0.994 | locus YNR049C, strain mso1, active compounds read low 1.01 | locus YNR052C, strain pop2, active compounds read low 0.982 | locus YOL012C, strain htz1 0.915 | locus YOL147C, strain pex11, active compounds read low 0.993 | locus YOR001W, strain rrp6, active compounds read low 1.01 | locus YOR061W, strain CKA2, active compounds read low 0.99 | locus YOR069W, strain VPS5, active compounds read low 0.993 | locus YOR070C, strain gyp1, active compounds read low 1.02 | locus YOR080W, strain dia2, active compounds read low 1 | locus YOR083W, strain WHI5, active compounds read low 1.02 | locus YOR106W, strain vam3, active compounds read low 1.03 | locus YOR136W, strain idh2, active compounds read low 0.99 | locus YOR144C, strain elg1, active compounds read low 1.01 | locus YOR184W, strain ser1, active compounds read low 1.01 | locus YOR231W, strain MKK1, active compounds read low 1.02 | locus YOR265W, strain rbl2, active compounds read low 0.999 | locus YOR270C, strain vph1, active compounds read low 1.08 | locus YOR290C, strain snf2, active compounds read low 1.02 | locus YOR316C, strain cot1, active compounds read low 0.983 | locus YPL051W, strain arl3, active compounds read low 1.01 | locus YPL055C, strain LGE1, active compounds read low 1.03 | locus YPL078C, strain atp4, active compounds read low 1.01 | locus YPL106C, strain sse1, active compounds read low 1.02 | locus YPL240C, strain hsp82, active compounds read low 1.01 | locus YPL241C, strain CIN2, active compounds read low 0.996 | locus YPL256C, strain CLN2, active compounds read low 1.04 | locus YPR119W, strain clb2, active compounds read low 0.984 | locus YPR141C, strain kar3, active compounds read low 0.973 | locus YPR163C, strain tif3, active compounds read low 0.975 | locus YPR167C, strain met16, active compounds read low 1.01 | strain wtn01, active compounds read low 0.999
